Source: paper PMC7826789 (International Journal of Molecular Sciences, 2021)

Legend:
Details in all cases: Compound Concentration (nM):1000
[1] = tested on: FGFR3
[2] = tested on: FGFR4
[3] = tested on: FGR
[4] = tested on: FLT1
[5] = tested on: FLT3(D835H)
[6] = tested on: FLT3(D835V)
[7] = tested on: FLT3(D835Y)
[8] = tested on: FLT3(ITD)
[9] = tested on: FLT3(ITD,D835V)
[10] = tested on: FLT3(ITD,F691L)
[11] = tested on: FLT3(K663Q)
[12] = tested on: FLT3(N841I)
[13] = tested on: FLT3(R834Q)
[14] = tested on: FLT3-autoinhibited
[15] = tested on: FLT3
[16] = tested on: FLT4
[17] = tested on: FRK
[18] = tested on: FYN
[19] = tested on: GAK
[20] = tested on: T1, GCN2(Kin.Dom.2,S808G)
T1 construct: gene EIF2AK4
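Note: KINOMEscan scanMAX binding as percent activity remaining versus control; lower means stronger binding.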

Compound	Percent Control [1] [%]	Percent Control [2] [%]	Percent Control [3] [%]	Percent Control [4] [%]	Percent Control [5] [%]	Percent Control [6] [%]	Percent Control [7] [%]	Percent Control [8] [%]	Percent Control [9] [%]	Percent Control [10] [%]	Percent Control [11] [%]	Percent Control [12] [%]	Percent Control [13] [%]	Percent Control [14] [%]	Percent Control [15] [%]	Percent Control [16] [%]	Percent Control [17] [%]	Percent Control [18] [%]	Percent Control [19] [%]	Percent Control [20] [%]
COc1cccc(-c2c[nH]c3c(N/N=C/c4ccncc4)ncnc23)c1 [GW814408X]	100	100	43	83	27	7.5	16	21	3.9	43	76	12	19	66	26	90	100	66	11	8.3
CN(C)CCNC(=O)Nc1ccc(N(C)c2ccnc(Nc3ccc(CS(C)(=O)=O)cc3)n2)cc1.Cl [GW830900A]	100	100	100	61	32	6.3	35	8.3	22	19	89	5.6	16	27	2.9	54	99	93	13	100
Cc1cc(O)cc(C)c1/C=C/c1cncc(C(N)=O)c1 [GW435821X]	100	100	64	100	77	31	75	100	100	100	99	100	81	100	95	100	45	70	75	100
CC1=C(C(=O)Nc2ccc3[nH]ncc3c2)C(c2ccc(Cl)c(Cl)c2)CC(=O)N1 (stereo not shown) [GSK299115A]	84	57	86	100	100	75	87	100	80	94	78	100	93	100	100	100	63	70	95	100
COc1cc(N2CCN(C(C)C)CC2)ccc1Nc1nc(Nc2ccc(F)cc2C(=O)NC[C@@H](O)CO)c2cc[nH]c2n1 [GSK1392956A]	97	95	81	94	100	69	68	88	79	40	100	74	100	95	78	85	100	100	6.9	48
CCS(=O)(=O)c1ccc(OC)c(Nc2ncc(-c3cccc(OC)c3)o2)c1 [GW580509X]	44	100	41	54	0.5	0	42	8.2	0	30	10	0	18	40	5.9	13	39	48	38	82
C[C@@H](Oc1cc(-n2cnc3ccc(OC4CCN(C)CC4)cc32)sc1C(N)=O)c1ccccc1Cl [GSK579289A]	86	79	91	75	9.4	0	38	38	15	8.2	17	8.1	18	87	18	81	93	86	69	39
COc1ccccc1-c1cc(/C=C2\C(=O)Nc3ncc(Br)cc32)cc(Br)c1O [GW442130X]	100	100	100	100	86	73	40	100	92	100	100	85	87	100	100	96	100	93	83	79
COc1ccc2cc(-c3c(-c4ccncc4)nc(-c4ccc(S(C)(=O)=O)cc4C)n3C)ccc2c1 [SB-633825]	76	85	63	100	79	74	99	100	80	81	93	96	95	100	92	54	76	78	59	100
CCc1ccc(Oc2nccc(-c3c(-c4ccc(F)cc4)ncn3C3CCNCC3)n2)cc1 [SB-242719]	100	91	87	100	88	100	100	99	89	93	96	69	90	100	71	95	99	96	84	100
NS(=O)(=O)c1ccc(N/N=C2\C(=O)Nc3ccc(C(=O)NCCc4c[nH]cn4)cc32)cc1 [GW300660X]	100	100	100	100	52	0.8	62	80	1.8	4.1	100	100	45	100	90	100	100	100	100	100
COC(=O)Nc1nc2ccc(Oc3ccc(NC(=O)Nc4cc(C(F)(F)F)ccc4F)cc3)cc2s1.Cl [GW693917A]	70	91	71	3	2.3	13	24	4.3	83	44	1	89	11	65	2.4	2.4	15	52	97	100
COc1cc(/C=N/Nc2ncnc3[nH]ncc23)ccc1O [GW578748X]	100	100	63	89	25	0.2	25	43	4.5	11	75	100	56	84	71	100	100	92	13	18
Nc1ncnc2occ(-c3ccc(NC(=O)Nc4cc(C(F)(F)F)ccc4F)cc3)c12 [GW770249X]	77	69	100	2.9	0.9	4.1	11	2.9	52	27	0.5	0	0	33	0.1	0.7	12	95	100	99
COc1cc2ncn(-c3cc(O[C@H](C)c4ccccc4Cl)c(C(N)=O)s3)c2cc1OC [GSK237701A]	57	100	67	69	11	0	28	33	5.9	21	6.5	3.3	14	95	21	9.4	100	100	17	31
NS(=O)(=O)c1ccc(Nc2ncc(-c3ccccc3)o2)cc1 [GW572399X]	100	100	98	100	70	8.5	80	53	29	42	9.2	21	14	2	11	100	100	100	99	80
CN1CCN(C(=O)c2ccc(NC(=O)Nc3ccc(N(C)c4ccnc(Nc5ccc(CS(C)(=O)=O)cc5)n4)cc3)cc2)CC1.Cl [GW830263A]	100	100	57	0.4	0.8	1.2	5.3	0.3	8.9	6.8	0	0	0	7.3	1.5	2	80	98	18	100
Cl.O=C(Nc1ccc(Oc2ccc3[nH]c(NC(=O)c4ccccc4)nc3c2)cc1)Nc1cc(C(F)(F)F)ccc1F [GW709042A]	100	100	82	5.1	2.8	28	14	3.7	95	56	2.6	0	15	90	2.4	12	71	100	100	84
O=C(Nc1n[nH]c2nc(-c3ccc(O)cc3)c(Br)cc12)C1CC1 [SB-725317]	100	100	100	89	29	2.9	33	68	35	37	66	100	72	96	64	84	100	100	81	96
Cl.O=C(O[C@H]1CN[C@H](C#Cc2cc3ncnc(Nc4ccc5c(cnn5Cc5ccccc5)c4)c3s2)C1)N1CCOCC1 [GSK200398A]	100	89	96	99	96	87	89	98	88	92	66	100	92	89	77	100	90	81	88	44
